This is part of a sample that, as a whole, favours compounds with a hit. Of some 83,000 tested, about 20% had one in any assay.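 A percent growth of 40 corresponds to 60% growth inhibition; 0 means no net growth; -100 means all cells died. Active threshold: below 10.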 Unmarked numbers belong to inactive results. Activity calls are given as the source filed them.
What was measured:
Test in all cases: NCI-60 one-dose screen, 48 h (100 = growth as untreated, 0 = no growth, -100 = all killed)
Settings in all cases: 10 µM unless noted
[1] = test system: SK-MEL-2 melanoma
[2] = test system: EKVX NSCLC
[3] = test system: SN12C renal
[4] = test system: UO-31 renal
[5] = test system: TK-10 renal
[6] = test system: ACHN renal
[7] = test system: CAKI-1 renal
[8] = test system: A498 renal
[9] = test system: CCRF-CEM leukemia
[10] = test system: MOLT-4 leukemia
[11] = test system: SR leukemia
[12] = test system: RPMI-8226 leukemia
[13] = test system: OVCAR-8 ovarian
[14] = test system: OVCAR-5 ovarian
[15] = test system: OVCAR-4 ovarian
[16] = test system: SK-OV-3 ovarian
[17] = test system: IGROV1 ovarian
[18] = test system: OVCAR-3 ovarian
[19] = test system: HS 578T breast
[20] = test system: NCI/ADR-RES ovarian

SMILES	growth [1]	growth [2]	growth [3]	growth [4]	growth [5]	growth [6]	growth [7]	growth [8]	growth [9]	growth [10]	growth [11]	growth [12]	growth [13]	growth [14]	growth [15]	growth [16]	growth [17]	growth [18]	growth [19]	growth [20]
CSc1ccccc1C#C/C=C\C#Cc1ccccc1N1CCCC1=O	35.4%	55.3%	72.1%	23.3%	83.1%	57.9%	70.2%	55.3%	23.6%	27.4%	12.5%	22.2%	74.9%	72.2%	59.7%	85.8%	-32.2% (active)	50.9%	98%	41.5%
CCNc1nc(N2CC(=O)Nc3cc(OC)ccc32)c2ccccc2n1	31.6%	12.8%	27%	15.6%	21.3%	8.34% (active)	22.6%	-11.4% (active)	26.8%	24.8%	24.3%	27.3%	18.1%	20%	20.4%	27.4%	14.3%	-16.8% (active)	7.61% (active)	0.157% (active)
CCOc1ccc(/C=C/C=N/NC(N)=S)cc1	108%	95.5%	80.4%	38.3%	74.1%	80.2%	83.9%	77.7%	62.6%	35.8%	70.4%	39.7%	100%	90.9%	73.2%	110%	53.5%	73.7%	95.3%	82.6%
CC(=O)Oc1cccc(OC(C)=O)c1OC(C)=O	103%	95.4%	99.4%	76.6%	107%	102%	84%	87.3%	100%	82.4%	89.6%	105%	106%	99.9%	105%	87%	101%	111%	107%	108%
COc1cc(C(=O)CCCl)ccc1O	114%	93.7%	95.6%	90.9%	109%	96.9%	90.2%	106%	106%	99.5%	96.9%	92%	102%	92.7%	98.8%	111%	104%	102%	101%	94.6%
O=S(=O)(NCCCNc1cc(-c2cn(-c3ccccc3)nc2-c2cccc(O)c2)ccn1)c1ccc(Cl)cc1	5.9% (active)	27.6%	34.5%	10%	33.5%	17%	15.3%	26.4%	11.6%	4.49% (active)	4.43% (active)	8.7% (active)	20.4%	37%	34.7%	33.1%	27.5%	26.6%	5.52% (active)	23.7%
O=C(CSc1nc(-c2ccc(Cl)cc2)cn1-c1ccc(Cl)cc1)c1ccc(Br)cc1	87%	69.1%	62.6%	45.5%	93%	22.4%	78.7%	93.8%	92.8%	90.7%	92.7%	86.1%	48%	84.1%	9.78% (active)	79%	59.9%	84.9%	63.2%	70.6%
CC(C)CCC[C@@H](C)[C@H]1CC[C@H]2[C@@H]3CC[C@H]4C/C(=N/O)CC[C@]4(C)[C@H]3CC[C@]12C	101%	101%	103%	94.3%	105%	110%	96.7%	98.5%	100%	95.9%	99.6%	101%	96.8%	112%	119%	104%	111%	113%	101%	111%
CC/C=C\C[C@H](O)C/C=C1/C(=O)C(Cl)=C[C@@H]1C/C=C\CCCC(=O)OC	-21% (active)	-63.2% (active)	-51.7% (active)	-94.5% (active)	-34.2% (active)	-43.6% (active)	13.2%	1.86% (active)	-3.78% (active)	-6.11% (active)	1.41% (active)	-12.2% (active)	1.69% (active)	-30% (active)	-47.3% (active)	8.03% (active)	-12.6% (active)	-87.8% (active)	35.2%	14%
Cc1sc2nc(CSc3nnc(-c4ccco4)o3)[nH]c(=O)c2c1C	96.4%	110%	114%	106%	189%	93.8%	99.9%	110%	64.3%	48.7%	56.6%	67.3%	104%	114%	105%	132%	109%	108%	115%	112%
CS(=O)(=O)N(c1cc(-c2ccc3ncnc(Nc4cccc(Cl)c4)c3c2)cnc1Cl)S(C)(=O)=O	-20% (active)	-3.18% (active)	21.6%	2.2% (active)	2.1% (active)	11.7%	6.68% (active)	-28% (active)	20.2%	-10.5% (active)	22.8%	-6.09% (active)	23.8%	12.1%	43.3%	-11.1% (active)	-38.3% (active)	11.1%	-3.12% (active)	42.2%
CC1(C)OC2COC3(C(=O)O)OC(C)(C)OC3C2O1 (stereo not given)	93.1%	97%	91.4%	92.3%	94.7%	94.4%	103%	91.7%	128%	104%	121%	109%	108%	90.1%	116%	103%	109%	108%	101%	101%
O=C(CNC(=O)c1cccc2ccccc12)Nc1ccccc1Oc1ccccc1	34.8%	26.3%	21.8%	33.8%	19.8%	29.9%	31.6%	-14.9% (active)	18.3%	24.2%	13.1%	19.8%	13.4%	52.4%	36%	23.3%	32.1%	-30.5% (active)	29.9%	10.3%
CN(C)C/C=C/C(=O)Nc1cc2c(Nc3cccc(Cl)c3F)ncnc2cc1OCCOC(F)F	70.1%	19.2%	12.6%	16.1%	22.4%	4.97% (active)	10.1%	-14.5% (active)	63.1%	38.6%	51.6%	58.6%	34.7%	29.7%	27.9%	-0.955% (active)	-21.7% (active)	23.9%	11.2%	32.9%
O=S(=O)(NCCNc1cc(-c2cn(-c3ccccc3)nc2-c2ccccc2)ccn1)c1cccc2ccccc12	89.5%	36.5%	58.9%	22.3%	66.8%	51.7%	49.8%	72.5%	83.5%	28.4%	56%	38.7%	56%	74.4%	49.1%	66.3%	63.1%	59.5%	56.3%	43.8%
